Here are results for eight molecules from PubChem BioAssay (Tox21).

Experiment [1] has as its target Aryl hydrocarbon receptor (Homo sapiens) (UniProt P35869). In words: qHTS assay to identify small molecule that activate the aryl hydrocarbon receptor (AhR) signaling pathway (AID 743085). Further: nearly all actives have a fitted effect of over 15% in size. Further: potency means the concentration at half of the fitted maximal effect.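 On activation: HG2L7.5c1 human HepG2 liver cells with stably integrated DRE-driven firefly reporter.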 Conditions: HepG2 AhR-luc (HG2L7.5c1), luciferase, 24 h; series mostly up to 70.3 µM. In short, it runs like this: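 HepG2 cells (HG2L7.5c1) stably carrying a firefly luciferase reporter driven by 20 dioxin responsive elements were exposed to compound for 24 h at 37C after a 5 h settling period; luminescence rise (ONE-Glo) indicated activation.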

Experiment [2] is described as follows: qHTS assay to identify small molecule that activate the aryl hydrocarbon receptor (AhR) signaling pathway - cell viability counter screen (AID 743086). Further: nearly all actives have a fitted effect of over 45% in size. Conditions: HepG2-AhR-luc viability, CellTiter-Fluor, 24 h; series mostly up to 70.3 µM. In short, it runs like this: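 Cytotoxicity counter screen: CellTiter-Fluor signal (30 min, 37 C) in 4000 HepG2 cells/well carrying the DRE-luciferase reporter, following 24 h compound exposure at 37 C.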

The target of experiment [3] is Peroxisome proliferator-activated receptor gamma (Homo sapiens) (UniProt P37231). In words: qHTS assay to identify small molecule agonists of the peroxisome proliferator-activated receptor gamma (PPARg) signaling pathway (AID 743094; active means well fitted activation curve with a large enough effect in the signal ratio in the repeat runs, not every such curve was filed as active; the % refers to the signal ratio). The settings on record: HEK293H PPARg-UAS-bla, beta-lactamase FRET ratio, 17 h; series mostly up to 57 µM. In short, it runs like this: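 Cells from the PPARg UAS-bla HEK293H line are plated and incubated 5 h at 37C. Compounds in DMSO are pinned in and left 17 h at 37C. LiveBLAzer B/G substrate is then added for 1 h at room temperature before fluorescence is measured.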
Chain of Peroxisome proliferator-activated receptor gamma (Homo sapiens) (P37231 whole entry, looked up): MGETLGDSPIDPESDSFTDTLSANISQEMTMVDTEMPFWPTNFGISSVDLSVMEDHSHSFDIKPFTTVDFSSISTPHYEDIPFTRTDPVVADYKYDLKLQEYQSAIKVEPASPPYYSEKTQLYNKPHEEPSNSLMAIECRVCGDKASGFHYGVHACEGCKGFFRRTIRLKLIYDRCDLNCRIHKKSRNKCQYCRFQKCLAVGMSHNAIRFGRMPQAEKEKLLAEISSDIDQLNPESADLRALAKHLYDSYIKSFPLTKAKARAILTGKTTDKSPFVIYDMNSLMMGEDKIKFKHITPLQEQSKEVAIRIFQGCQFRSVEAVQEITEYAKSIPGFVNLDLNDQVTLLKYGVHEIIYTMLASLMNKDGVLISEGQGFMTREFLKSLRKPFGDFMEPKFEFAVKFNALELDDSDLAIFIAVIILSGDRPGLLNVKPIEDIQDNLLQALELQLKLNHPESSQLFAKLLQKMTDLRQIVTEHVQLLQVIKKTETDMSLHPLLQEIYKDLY

The nature of experiment [4]: qHTS assay to identify small molecule antagonists of the peroxisome proliferator-activated receptor gamma (PPARg) signaling pathway - cell viability counter screen (AID 743194). Further: nearly all actives have a fitted effect of over 55% in size. Conditions: PPARg-bla HEK293H viability, CellTiter-Glo luminescence, 17 h; Potency: co-treated with 50 nM rosiglitazone; series mostly up to 62.6 µM. In short, it runs like this: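 Viability was measured as CellTiter-Glo luminescence in GeneBLAzer PPARg UAS-bla HEK293H cells. These cells had been exposed 17 h at 37 C to compounds together with rosiglitazone at 50 nM final, with the beta-lactamase readout taken in the same wells.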

A short description of experiment [5]: qHTS assay for small molecule agonists of the antioxidant response element (ARE) signaling pathway (AID 743202; active means well fitted activation curve with a large enough effect in the signal ratio in the repeat runs, not every such curve was filed as active; the % refers to the signal ratio; further: potency means the concentration at half of the fitted maximal effect). The settings on record: HepG2 ARE-bla reporter, beta-lactamase FRET, 16 h; series mostly up to 73.3 µM. In short, it runs like this: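 After 16 hours of compound treatment at 37 C, HepG2 cells with a stably integrated ARE-driven beta-lactamase reporter were loaded 2 hours at room temperature with LiveBLAzer B/G FRET substrate and fluorescence intensity measured.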

Experiment [6] in a line: qHTS assay for small molecule activators of the heat shock response signaling pathway (AID 743210; active means well fitted activation curve with a large enough effect in the signal ratio in the repeat runs, with a control signal flat, not every such curve was filed as active; the % refers to the signal ratio). Conditions: HeLa HSE-bla reporter, beta-lactamase ratio, 5 h; series mostly up to 62.6 µM. In short, it runs like this:
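Compound exposure lasted 5 h at 37 C in HeLa cells carrying a heat-shock-element-driven beta-lactamase reporter. Read-out: fluorescence intensity after 2.5 h room-temperature loading with LiveBLAzer B/G FRET substrate.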

The nature of experiment [7]: qHTS assay to identify small molecule agonists of the peroxisome proliferator-activated receptor delta (PPARd) signaling pathway - cell viability counter screen (AID 743211). Further: nearly all actives have a fitted effect of over 55% in size. Conditions: PPARd-bla HEK293H viability, CellTiter-Glo luminescence, 17 h; series mostly up to 62.6 µM. In short, it runs like this:
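PPARd-bla HEK293H cells (UAS-beta-lactamase reporter) were treated with compounds for 17 h at 37 C. Viability was then read in the same wells by CellTiter-Glo luminescence after 30 min at room temperature.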

For experiment [8], the target named is Peroxisome proliferator-activated receptor delta (Homo sapiens) (UniProt Q03181). The experiment is described as follows: qHTS assay to identify small molecule agonists of the peroxisome proliferator-activated receptor delta (PPARd) signaling pathway (AID 743212; calls by dose curve). The settings on record: HEK293H PPARd-UAS-bla, beta-lactamase FRET ratio, 17 h; series mostly up to 62.6 µM. In short, it runs like this:
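Beta-lactamase reporter readout: a ratiometric FRET signal from the LiveBLAzer substrate after 2 h at room temperature. Compound exposure at 37 °C in PPARδ-bla HEK293H cells driven by an upstream activator sequence.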

The nature of experiment [9]: qHTS assay to identify small molecule antagonists of the peroxisome proliferator-activated receptor delta (PPARd) signaling pathway - cell viability counter screen (AID 743213). Further: nearly all actives have a fitted effect of over 50% in size. Conditions: PPARd-bla HEK293H viability, CellTiter-Glo luminescence, 17 h; series mostly up to 62 µM. In short, it runs like this: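 Viability counter-screen, qHTS format: PPARd-bla HEK293H, L165041 300 nM final, 17 h compound exposure at 37 C, CellTiter-Glo luminescence after 30 min RT.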

For experiment [10], the target named is Peroxisome proliferator-activated receptor delta (Homo sapiens) (UniProt Q03181). The experiment is described as follows: qHTS assay to identify small molecule antagonists of the peroxisome proliferator-activated receptor delta (PPARd) signaling pathway (AID 743215; active means well fitted inhibition curve with a large enough effect in the signal ratio in the repeat runs, not every such curve was filed as active; the % refers to the signal ratio;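 further: cells stimulated with agonist L165041 at 300 nM final during compound exposure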). The settings on record: HEK293H PPARd-UAS-bla, beta-lactamase FRET ratio, antagonist, 17 h; series mostly up to 62 µM. In short, it runs like this:
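Cells: HEK293H with a UAS-driven beta-lactamase reporter responsive to PPARd. Compounds were co-added with L165041 (300 nM, final) and incubated 17 h at 37 C before a 2 h room-temperature FRET substrate step and fluorescence reading.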

Experiment [11] addresses Bile acid receptor (Homo sapiens) (UniProt Q96RI1). In words: qHTS assay to identify small molecule antagonists of the farnesoid-X-receptor (FXR) signaling pathway (AID 743217; active means well fitted inhibition curve with a large enough effect in the signal ratio in the repeat runs, not every such curve was filed as active; the % refers to the signal ratio). Conditions: HEK293T FXR-UAS-bla, beta-lactamase ratio, CDCA-stimulated, 16 h; series mostly up to 62.6 µM. In short, it runs like this:
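Cells carrying a UAS-driven beta-lactamase reporter (GeneBLAzer FXR-UAS-bla HEK 293T) were plated and rested 5 h at 37 °C. Compounds in DMSO were added alongside chenodeoxycholic acid agonist at 50 uM final and left 16 h at 37 °C before FRET substrate readout.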

Experiment [12] can be described thus: qHTS assay to identify small molecule agonists of the farnesoid-X-receptor (FXR) signaling pathway - cell viability counter screen (AID 743218). Further: nearly all actives have a fitted effect of over 45% in size. The settings on record: FXR-bla HEK293T viability, CellTiter-Glo luminescence, 16 h; series mostly up to 62.6 µM. In short, it runs like this:
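Cells were seeded, left 5 h at 37 C and 5% CO2, then dosed with compound in DMSO for 16 h. After the beta-lactamase FRET read, CellTiter-Glo was added and luminescence measured 30 min later.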

The target of experiment [13] is Bile acid receptor (Homo sapiens) (UniProt Q96RI1). The experiment is described as follows: qHTS assay to identify small molecule agonists of the farnesoid-X-receptor (FXR) signaling pathway (AID 743220; active means well fitted activation curve with a large enough effect in the signal ratio in the repeat runs, not every such curve was filed as active; the % refers to the signal ratio). Conditions: HEK293T FXR-UAS-bla, beta-lactamase FRET ratio, 16 h; series mostly up to 62.6 µM. In short, it runs like this:
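FXR-UAS-bla HEK 293T cells carrying a UAS-driven beta-lactamase reporter were plated for 5 h at 37C/5% CO2, then exposed to DMSO-dissolved Tox21 10K compounds for 16 h at 37C. A LiveBLAzer B/G FRET substrate was loaded for 2 h at room temperature before fluorescence reading.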

Experiment [14] can be described thus: qHTS assay to identify small molecule antagonists of the farnesoid-X-receptor (FXR) signaling pathway - cell viability counter screen (AID 743221; active means well fitted cell-killing curve with a large enough effect in the repeat runs, not every such curve was filed as active; further: nearly all actives have a fitted effect of over 50% in size). The settings on record: FXR-bla HEK293T viability, CellTiter-Glo luminescence, 16 h; series mostly up to 62.6 µM. In short, it runs like this: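 FXR-UAS-bla HEK 293T cells were treated with test compounds plus chenodeoxycholic acid (50 uM final) for 16 h at 37 C. Cell viability in the same wells was then read as CellTiter-Glo luminescence after 30 min at room temperature.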

The target of experiment [15] is Vitamin D3 receptor (Homo sapiens) (UniProt P11473). In words: qHTS assay to identify small molecule agonists of the vitamin D receptor (VDR) signaling pathway (AID 743222; calls by dose curve). Conditions: HEK293T VDR-UAS-bla, beta-lactamase FRET ratio, 16 h; series mostly up to 63.5 µM. In short, it runs like this:
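Cells carrying a VDR-driven beta-lactamase reporter are seeded at 2,000 per well and rested 4 h. Compounds in DMSO are added for 16 h at 37C, and FRET substrate fluorescence is measured after 2 h at room temperature.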

Experiment [16] shares this target. The experiment is described as follows: qHTS assay to identify small molecule antagonists of the vitamin D receptor (VDR) signaling pathway (AID 743223; active means well fitted inhibition curve with a large enough effect in the signal ratio in the repeat runs, not every such curve was filed as active; the % refers to the signal ratio). Conditions: VDR-UAS-bla HEK293T, beta-lactamase FRET ratio, 16 h; series mostly up to 61 µM. In short, it runs like this:
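VDR-bla cells were plated, incubated 4 h at 37C, then given compound and 1alpha,25-dihydroxyvitamin D3 (3 nM final). After 16 h at 37C, LiveBLAzer B/G FRET substrate was added for 2 h at room temperature and fluorescence read.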

A short description of experiment [17]: qHTS assay to identify small molecule agonists of the vitamin D receptor (VDR) signaling pathway - cell viability counter screen (AID 743224). Further: nearly all actives have a fitted effect of over 50% in size. The settings on record: VDR-bla HEK293T viability, CellTiter-Glo luminescence, 16 h; series mostly up to 62.6 µM. In short, it runs like this:
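Cells: VDR-bla, 2,000/well, settled 4 h. Treatment: compounds in DMSO, 16 h, 37C/5% CO2. Readout: CellTiter-Glo luminescence after 30 min RT.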

Experiment [18] can be described thus: qHTS assay for small molecule agonists of the antioxidant response element (ARE) signaling pathway - cell viability counter screen (AID 743203; calls by dose curve; further: nearly all actives have a fitted effect of over 55% in size). The settings on record: ARE-bla HepG2 viability, CellTiter-Glo luminescence, 16 h; series mostly up to 73.3 µM. In short, it runs like this: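 Cytotoxicity was tested in parallel with the ARE reporter screen. ARE-bla HepG2 cells were exposed to compounds for 16 hrs, and viability was taken from CellTiter-Glo luminescence.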

Experiment [19] is described as follows: qHTS assay for small molecule activators of the heat shock response signaling pathway - cell viability counter screen (AID 743209). Further: nearly all actives have a fitted effect of over 50% in size. The settings on record: HSE-bla HeLa viability, CellTiter-Glo luminescence, 5 h; series mostly up to 62.6 µM. In short, it runs like this:
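Cytotoxicity counter screen run in parallel with the HSE beta-lactamase reporter, using the same wells. HeLa HSE-bla cells received compound for 5 h at 37 C; ATP-based CellTiter-Glo luminescence was measured after 30 min at room temperature.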

Structures are written as SMILES. Inconclusive results are not listed. Calls of active or inactive are those of the source. Unless noted, the call rests on the fitted dose curve; in most records, active means well fitted curve in the direction sought with a large enough effect in the repeat runs; inconclusive means weak or mixed curves; inactive means no such curve, though single readings can be large; an effect the other way counts as inactive or inconclusive.

Chain of Vitamin D3 receptor (Homo sapiens) (P11473 whole entry, looked up): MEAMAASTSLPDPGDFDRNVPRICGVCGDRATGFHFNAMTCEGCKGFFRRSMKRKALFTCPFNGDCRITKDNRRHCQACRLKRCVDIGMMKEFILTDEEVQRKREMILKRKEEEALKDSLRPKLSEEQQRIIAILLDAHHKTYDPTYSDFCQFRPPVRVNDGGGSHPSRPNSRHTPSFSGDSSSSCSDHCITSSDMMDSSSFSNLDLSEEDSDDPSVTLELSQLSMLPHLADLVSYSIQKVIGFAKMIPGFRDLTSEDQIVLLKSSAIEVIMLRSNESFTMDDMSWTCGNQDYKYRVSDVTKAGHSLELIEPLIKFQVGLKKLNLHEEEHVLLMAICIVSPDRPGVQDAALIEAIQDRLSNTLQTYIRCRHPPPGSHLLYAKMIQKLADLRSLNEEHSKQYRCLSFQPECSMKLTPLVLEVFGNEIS
Chain of Peroxisome proliferator-activated receptor delta (Homo sapiens) (Q03181 whole entry, looked up): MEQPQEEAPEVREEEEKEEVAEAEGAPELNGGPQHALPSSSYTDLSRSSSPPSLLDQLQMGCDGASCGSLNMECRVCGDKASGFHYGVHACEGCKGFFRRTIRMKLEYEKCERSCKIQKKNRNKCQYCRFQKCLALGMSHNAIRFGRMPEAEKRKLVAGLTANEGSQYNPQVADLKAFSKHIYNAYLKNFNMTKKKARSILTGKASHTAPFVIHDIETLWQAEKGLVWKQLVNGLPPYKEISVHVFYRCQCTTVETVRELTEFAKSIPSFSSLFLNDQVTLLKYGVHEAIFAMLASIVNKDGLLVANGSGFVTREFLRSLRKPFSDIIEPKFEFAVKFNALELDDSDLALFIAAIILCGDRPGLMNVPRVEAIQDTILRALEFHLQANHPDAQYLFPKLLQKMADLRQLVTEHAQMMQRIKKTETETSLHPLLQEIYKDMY
Chain of Bile acid receptor (Homo sapiens) (Q96RI1 whole entry, looked up): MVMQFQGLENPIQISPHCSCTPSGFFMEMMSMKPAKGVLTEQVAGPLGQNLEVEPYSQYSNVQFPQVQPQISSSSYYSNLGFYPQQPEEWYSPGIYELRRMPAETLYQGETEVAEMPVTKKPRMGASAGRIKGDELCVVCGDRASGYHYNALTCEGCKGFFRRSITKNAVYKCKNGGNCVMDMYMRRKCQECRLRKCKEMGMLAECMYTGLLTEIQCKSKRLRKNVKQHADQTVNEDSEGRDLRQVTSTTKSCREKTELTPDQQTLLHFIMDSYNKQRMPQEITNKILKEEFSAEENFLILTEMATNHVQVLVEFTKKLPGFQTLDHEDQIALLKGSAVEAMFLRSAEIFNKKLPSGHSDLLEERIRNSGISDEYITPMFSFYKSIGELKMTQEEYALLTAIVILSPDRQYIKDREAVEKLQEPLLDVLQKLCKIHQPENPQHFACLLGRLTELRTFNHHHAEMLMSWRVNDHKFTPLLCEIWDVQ
Chain of Aryl hydrocarbon receptor (Homo sapiens) (P35869 whole entry, looked up): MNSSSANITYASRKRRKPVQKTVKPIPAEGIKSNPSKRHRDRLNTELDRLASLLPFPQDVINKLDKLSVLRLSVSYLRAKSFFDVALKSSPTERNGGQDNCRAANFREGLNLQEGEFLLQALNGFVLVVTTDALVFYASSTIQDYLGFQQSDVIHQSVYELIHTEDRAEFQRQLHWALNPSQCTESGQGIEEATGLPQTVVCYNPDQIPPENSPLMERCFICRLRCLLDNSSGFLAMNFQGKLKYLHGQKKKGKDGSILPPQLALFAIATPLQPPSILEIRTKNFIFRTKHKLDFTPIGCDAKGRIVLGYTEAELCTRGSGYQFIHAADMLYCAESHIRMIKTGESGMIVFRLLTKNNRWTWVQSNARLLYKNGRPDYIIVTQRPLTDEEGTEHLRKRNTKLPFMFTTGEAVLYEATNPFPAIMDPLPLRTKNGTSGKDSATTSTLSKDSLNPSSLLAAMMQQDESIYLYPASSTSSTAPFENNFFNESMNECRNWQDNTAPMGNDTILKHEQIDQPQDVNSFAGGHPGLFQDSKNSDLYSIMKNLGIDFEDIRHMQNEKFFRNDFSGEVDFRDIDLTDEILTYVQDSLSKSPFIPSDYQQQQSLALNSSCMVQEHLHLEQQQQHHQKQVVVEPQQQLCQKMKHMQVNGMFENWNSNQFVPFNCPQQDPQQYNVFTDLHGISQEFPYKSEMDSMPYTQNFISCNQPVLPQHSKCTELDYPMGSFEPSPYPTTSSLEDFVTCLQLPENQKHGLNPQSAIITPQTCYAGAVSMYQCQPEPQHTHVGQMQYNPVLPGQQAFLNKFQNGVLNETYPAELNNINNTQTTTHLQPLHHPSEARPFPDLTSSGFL

For the molecule `CCN(CC)C1CCCCC1`, the Potency result in experiment [1], in experiment [2], in experiment [4], in [5], in experiment [6] and in experiment [7] was “inactive” throughout. Besides, the Potency entry in [9], in experiment [10], in experiment [12], in experiment [14] and in experiment [17] was “inactive” throughout. Besides, the outcome in [3], in experiment [8], in [11], in experiment [13], in [15] and in experiment [16] was inactive.
Consider `O=C(NC(=O)c1c(F)cccc1F)Nc1cc(Cl)c(F)c(Cl)c1F`, for which the Potency entry in experiment [1], in experiment [2], in [4], in experiment [6], in [7] and in experiment [9] was “inactive” each time. The Potency entry in experiment [10], in experiment [12], in [14] and in experiment [17] was “inactive” in each case. The outcome in experiment [3], in [8], in [15] and in experiment [16] was inactive.
For the molecule `C[C@]12C=CC(=O)C=C1CC[C@@H]1[C@@H]2CC[C@@]2(C)[C@H]1CC[C@]2(C)O`, the Potency result in experiment [1], in [2], in experiment [4], in experiment [18], in experiment [19] and in [6] was “inactive” in each case. Moreover, the Potency entry in [7], in [12], in [14] and in experiment [17] was “inactive” in each case. The outcome in [3] and in experiment [16] was inactive.
As for `COC1=CC(=O)O[C@@H](/C=C/c2ccccc2)C1`, the Potency entry in experiment [1], in [2], in experiment [4], in experiment [18], in experiment [19] and in experiment [6] was “inactive” each time. The Potency result in experiment [7], in experiment [9], in experiment [10], in experiment [12], in experiment [14] and in experiment [17] was “inactive” in each case. For the same molecule, the outcome in experiment [3], in [8], in [11], in experiment [13], in [15] and in experiment [16] was inactive.
Turning to `CCCCCCCCBr`, the Potency result in [1], in experiment [2], in experiment [4], in experiment [5], in [6] and in experiment [7] was “inactive” in each case. The Potency result in [9], in [12], in experiment [14] and in experiment [17] was “inactive” in each case. Besides, the result in [3], in [11], in experiment [13], in experiment [15] and in experiment [16] was inactive.
On to `C=C(Cl)CSC(=S)N(CC)CC`, for which the Potency result in experiment [1], in experiment [2], in [4], in experiment [18], in experiment [7] and in experiment [9] was “inactive” in each case. For the same molecule, the Potency result in [12], in experiment [14] and in [17] was “inactive” each time. For the same molecule, the result in [3], in experiment [8], in [11], in [13], in experiment [15] and in [16] was inactive.
For `CC#Cc1cc(C)nc(Nc2ccccc2)n1`, the Potency in experiment [1] was 30.6 µM (active); in experiment [5], 34.3 µM (active). The Potency entry in experiment [2], in experiment [4], in [19], in experiment [6], in experiment [7] and in experiment [9] was “inactive” in each case. Also, the Potency entry in [10], in [14] and in [17] was “inactive” in each case. Further, the result in experiment [3], in experiment [8], in experiment [15] and in experiment [16] was inactive.
With `CCC(=O)c1ccc(Cl)cc1`, the Potency entry in [1], in experiment [2], in experiment [4], in experiment [5], in experiment [19] and in experiment [6] was “inactive” throughout. In addition, the Potency entry in experiment [7], in experiment [9], in experiment [10], in experiment [12], in experiment [14] and in [17] was “inactive” each time. Further, the result in [3], in experiment [8], in experiment [15] and in [16] was inactive.
